Unmarked numbers belong to inactive results. For some of these results: Potency and affinity values are given separately. The source made the active and inactive calls. Unless noted, no rule for the calls is given here.

Assay [1] in a line: antimalarial activity against Dd2 strain (AID 2302;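 active = growth inhibition above 50% at the single 2 µM test dose, taken to imply half-maximal potency below 2 µM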;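 also: 0% = DMSO untreated growth and 100% = chloroquine plus artemisinin killed control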). The conditions noted are these: P. falciparum Dd2 in RBCs, LDH growth readout, 72 h; at 2 µM; hits give high values.
Assay [2] in a line: HepG2 cytotoxicity, primary screen, cytotoxicity control for P. falciparum antimalarial project, cell-based, ATP luminescence (AID 2303;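 active = inhibition above 50%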;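 also: 0% = DMSO wells and 100% = digitonin-killed cells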). As to conditions: HepG2 viability, 24-48 h, at 10 µM, hits give high values.
The target in assay [3] is L-lactate dehydrogenase (Plasmodium falciparum (isolate CDC / Honduras)) (UniProt Q27743). The assay is described as follows: PfLDH activity inhibition – cell lysate, 3D7 strain, counter-screen for P. falciparum growth inhibition project (AID 2304).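 Also: 0% = vehicle and 100% = reference inhibitor.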 As to conditions: P. falciparum 3D7 crude extract, LDH APAD/NBT absorbance; at 2 µM; hits give high values. Background: Counterscreens check selectivity or assay interference.
Chain of L-lactate dehydrogenase (Plasmodium falciparum (isolate CDC / Honduras)) (Q27743 whole entry, looked up): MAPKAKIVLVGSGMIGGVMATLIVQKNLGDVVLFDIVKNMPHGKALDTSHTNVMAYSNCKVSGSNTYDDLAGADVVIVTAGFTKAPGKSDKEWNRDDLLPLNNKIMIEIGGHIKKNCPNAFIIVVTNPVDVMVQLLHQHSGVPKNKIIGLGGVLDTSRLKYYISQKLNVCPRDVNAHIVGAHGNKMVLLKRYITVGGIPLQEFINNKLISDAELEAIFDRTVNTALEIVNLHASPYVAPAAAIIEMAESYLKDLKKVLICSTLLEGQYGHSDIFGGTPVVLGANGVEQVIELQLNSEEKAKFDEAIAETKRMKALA

Assay [4] is described as follows: inhibition of 3D7 malaria parasite growth – strain 3D7 (AID 2306).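 Also: 0% = DMSO wells and 100% = chloroquine plus artemisinin control wells.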 The conditions noted are these: P. falciparum 3D7 erythrocytic growth, LDH absorbance, 72 h; at 2 µM; hits give high values.
In assay [5] the target is Calcium-dependent protein kinase 1 (Plasmodium falciparum (isolate 3D7)) (UniProt P62344). The assay is described as follows: PfCDPK1 kinase inhibitors, biochemical, TCAMS library (AID 1159585; cut-off not given, nearly all actives have IC50 up to about 0.98 µM;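 also: inhibitors leave more ATP so luminescence rises with inhibition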). The conditions noted are these: recombinant PfCDPK1, Kinase-Glo ATP depletion luminescence. In general terms: In Kinase-Glo more light means more ATP remaining.
Chain of Calcium-dependent protein kinase 1 (Plasmodium falciparum (isolate 3D7)) (P62344 whole entry, looked up): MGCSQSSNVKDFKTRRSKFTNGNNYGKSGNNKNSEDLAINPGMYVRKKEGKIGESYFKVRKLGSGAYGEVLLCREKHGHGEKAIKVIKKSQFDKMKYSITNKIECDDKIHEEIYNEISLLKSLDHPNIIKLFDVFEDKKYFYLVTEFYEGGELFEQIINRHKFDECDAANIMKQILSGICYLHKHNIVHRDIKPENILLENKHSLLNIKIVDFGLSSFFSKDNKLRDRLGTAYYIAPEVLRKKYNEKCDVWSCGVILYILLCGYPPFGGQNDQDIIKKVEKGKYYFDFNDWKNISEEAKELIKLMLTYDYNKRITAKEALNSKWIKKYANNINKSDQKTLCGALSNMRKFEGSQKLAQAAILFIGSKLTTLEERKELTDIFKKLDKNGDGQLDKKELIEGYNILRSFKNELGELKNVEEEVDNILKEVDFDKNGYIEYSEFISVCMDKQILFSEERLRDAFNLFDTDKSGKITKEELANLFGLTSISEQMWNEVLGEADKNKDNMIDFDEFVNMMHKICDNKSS
Assay [6] concerns the target Plasmodium falciparum protein kinase 6 (PK6, PF3D7_1337100) (UniProt Q8IDW1). The assay is described as follows: PfPK6 kinase inhibitors, biochemical, TCAMS library (AID 1159586). The conditions noted are these: recombinant PfPK6, Kinase-Glo ATP depletion luminescence.
For assay [7], the target named is Protein kinase 7 (PK7), Plasmodium falciparum 3D7 (PF3D7_0213400) (UniProt Q7YTF7). The assay is described as follows: inhibition of Plasmodium PK7 catalytic activity – biochemical, TCAMS antimalarial set, Kinase-Glo luminescence (AID 1159587). As to conditions: recombinant PfPK7, Kinase-Glo ATP depletion luminescence.
Chain of Protein kinase 7 (PK7), Plasmodium falciparum 3D7 (PF3D7_0213400) (Q7YTF7 1-343): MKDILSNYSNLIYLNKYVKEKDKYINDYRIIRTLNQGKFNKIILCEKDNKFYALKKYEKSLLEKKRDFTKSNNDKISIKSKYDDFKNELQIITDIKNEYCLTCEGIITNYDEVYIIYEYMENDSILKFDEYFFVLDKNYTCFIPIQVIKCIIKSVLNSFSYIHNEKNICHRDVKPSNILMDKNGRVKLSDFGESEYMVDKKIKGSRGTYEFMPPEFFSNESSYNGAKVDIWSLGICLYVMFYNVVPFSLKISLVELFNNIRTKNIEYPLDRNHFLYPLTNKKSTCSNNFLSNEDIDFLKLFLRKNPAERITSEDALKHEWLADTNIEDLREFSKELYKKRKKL
The target of assay [8] is Calcium-dependent protein kinase 4 (Plasmodium falciparum (isolate 3D7)) (UniProt Q8IBS5). The assay is described as follows: PfCDPK4 kinase inhibitors, biochemical, TCAMS library (AID 1159588; cut-off not given, nearly all actives have IC50 up to about 0.91 µM). The conditions noted are these: recombinant PfCDPK4, Kinase-Glo ATP depletion luminescence.
Chain of Calcium-dependent protein kinase 4 (Plasmodium falciparum (isolate 3D7)) (Q8IBS5 whole entry, looked up): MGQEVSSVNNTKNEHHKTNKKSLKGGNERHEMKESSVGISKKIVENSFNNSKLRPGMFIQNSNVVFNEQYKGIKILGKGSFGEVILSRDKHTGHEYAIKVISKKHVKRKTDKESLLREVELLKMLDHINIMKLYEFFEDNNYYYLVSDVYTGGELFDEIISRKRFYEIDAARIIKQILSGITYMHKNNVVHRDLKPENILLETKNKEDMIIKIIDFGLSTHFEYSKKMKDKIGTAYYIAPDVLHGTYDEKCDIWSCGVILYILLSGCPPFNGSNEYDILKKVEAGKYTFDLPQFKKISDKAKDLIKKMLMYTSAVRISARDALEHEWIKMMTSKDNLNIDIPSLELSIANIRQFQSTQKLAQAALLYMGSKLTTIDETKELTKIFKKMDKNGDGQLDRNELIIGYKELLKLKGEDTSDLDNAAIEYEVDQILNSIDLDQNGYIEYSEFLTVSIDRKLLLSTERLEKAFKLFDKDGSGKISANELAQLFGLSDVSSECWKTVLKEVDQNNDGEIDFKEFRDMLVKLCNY

Chain of Plasmodium falciparum protein kinase 6 (PK6, PF3D7_1337100) (Q8IDW1 1-305): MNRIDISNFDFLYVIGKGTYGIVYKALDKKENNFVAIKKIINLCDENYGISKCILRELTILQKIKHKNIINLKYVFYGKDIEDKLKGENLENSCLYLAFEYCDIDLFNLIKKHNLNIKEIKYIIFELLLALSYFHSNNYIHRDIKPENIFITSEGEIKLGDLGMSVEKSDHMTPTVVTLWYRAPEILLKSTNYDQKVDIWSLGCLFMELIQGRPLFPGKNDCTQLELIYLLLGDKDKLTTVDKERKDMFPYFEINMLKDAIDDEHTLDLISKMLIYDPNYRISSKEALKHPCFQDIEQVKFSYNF

Broadly, the inhibition is the drop in the measured response relative to a control, in per cent. With `CC[C@H]1CN(CCCC(=O)c2ccccc2)CC[C@H]1CCCc1ccnc2ccc(OC(=O)c3ccccc3)cc12`, the growth inhibition in assay [1] is 68% (active); in assay [4], 83% (active). Also, the inhibition was 28% in assay [2] and 1% in assay [3]. In addition, the outcome in assay [5], in assay [6], in assay [7] and in assay [8] was inactive.

As to `CCc1nc(N)nc(N)c1-c1ccc(F)cc1`, the growth inhibition in assay [1] was -3%; in assay [4], 96% (active). In addition, the inhibition is 52% (active) in assay [2] and -2% in assay [3]. Further, the result in assay [5], in assay [6], in assay [7] and in assay [8] was inactive.

With `Cc1ccc(N(CCC(=N)N)Cc2ccccc2)cc1`, the growth inhibition in assay [1] is 95% (active); in assay [4] it was 96% (active). The inhibition was 6% in assay [2] and -3% in assay [3]. Also, the outcome in assay [5], in assay [6], in assay [7] and in assay [8] was inactive.

With `Cc1cccc2[nH]c(-c3ccc(-c4ccc(CN5CCN(CCC#N)CC5)cc4)cc3)nc12`, the values for the growth inhibition in assay [1] and in assay [4] were 27% and 91% (active), respectively. The figures for the inhibition in assay [2] and in assay [3] were 48% and 0%, respectively. Moreover, the outcome in assay [5], in assay [6], in assay [7] and in assay [8] was inactive.

Consider `COc1ccc2nccc([C@@H](O)CN3CCC(NCc4cc5cccc6c5n(c4=O)CCC6)CC3)c2c1`, for which the growth inhibition in assay [1] is 97% (active); in assay [4], 98% (active). For the same compound, the inhibition is 33% in assay [2] and 1% in assay [3]. In addition, the outcome in assay [5], in assay [6], in assay [7] and in assay [8] was inactive.

Take `CC(=O)Nc1ncc(C(=O)Nc2cccc(-c3ccc(-c4nc5ccc(F)cc5[nH]4)cc3)c2)s1`: the growth inhibition was 78% (active) in assay [1] and 94% (active) in assay [4]. The inhibition in assay [2] was 18%; in assay [3], 4%. Besides, the result in assay [5], in assay [6], in assay [7] and in assay [8] was inactive.

Take `CCCOc1ccc(OCCCON2C(N)=NC(N)=NC2(C)C)cc1`: the growth inhibition in assay [1] is 94% (active); in assay [4], 96% (active). Besides, the figures for the inhibition in assay [2] and in assay [3] were 59% (active) and 5%, respectively. The result in assay [5], in assay [6], in assay [7] and in assay [8] was inactive.

On to `CC1(C)N=C(N)N=C(N)N1OCCCc1cccc(C(F)(F)F)c1`, for which the growth inhibition in assay [1] and in assay [4] was 95% (active) in each case. The figures for the inhibition in assay [2] and in assay [3] were 62% (active) and -3%, respectively. For the same compound, the result in assay [5], in assay [6], in assay [7] and in assay [8] was inactive.

On to `Cc1cc(Nc2ncc3c(n2)N(C2CCC2)CC3)ccc1N1CCN(C)CC1`, for which the results for the growth inhibition in assay [1] and in assay [4] were 100% (active) and 101% (active), respectively. Besides, the values for the inhibition in assay [2] and in assay [3] were 27% and -2%, respectively. In addition, the result in assay [5], in assay [6], in assay [7] and in assay [8] was inactive.

Take `COc1ccc(CNc2nc(NCCc3ccccc3)c3cc(OC)c(OC)cc3n2)cc1OC`: the growth inhibition in assay [1] was 101% (active); in assay [4], 100% (active). Further, the values for the inhibition in assay [2] and in assay [3] were 48% and 3%, respectively. In addition, the result in assay [5], in assay [6], in assay [7] and in assay [8] was inactive.

Take `Cc1cc(N2CCN(CC3CCN(C)CC3)CC2)nc(Nc2ccc(Br)cc2)n1`: the growth inhibition in assay [1] and in assay [4] was 100% (active) throughout. The inhibition in assay [2] was 31%; in assay [3], 5%. For the same compound, the result in assay [5], in assay [6], in assay [7] and in assay [8] was inactive.

As for `Cc1cccc2[nH]c(-c3cccc(-c4ccc(NC(=O)CS(C)(=O)=O)cc4)c3)nc12`, the results for the growth inhibition in assay [1] and in assay [4] were 8% and 85% (active), respectively. Moreover, the inhibition in assay [2] is 3%; in assay [3] it was -8%. Also, the result in assay [5], in assay [6], in assay [7] and in assay [8] was inactive.

As to `COc1ccc2ncc(F)c(CCN3[C@@H]4CC[C@H]3CC(NCc3cc5c(cn3)OCS5)C4)c2n1` (stereo not given in full), the growth inhibition is 48% in assay [1] and 95% (active) in assay [4]. In addition, the inhibition in assay [2] is 15%; in assay [3], -2%. In addition, the result in assay [5], in assay [6], in assay [7] and in assay [8] was inactive.

On to `COc1ccc(NC(=O)[C@H](Cc2ccccc2)Nc2cc(C)nc(NCCc3ccccc3OC)n2)cc1`, for which the growth inhibition was 83% (active) in assay [1] and 100% (active) in assay [4]. The inhibition in assay [2] is 10%; in assay [3], 3%. The result in assay [5], in assay [6], in assay [7] and in assay [8] was inactive.

Turning to `COc1ccc(-c2nonc2NC(=O)c2cccc(Cl)c2)cc1OC`, the growth inhibition in assay [1] was 63% (active); in assay [4], 98% (active). The inhibition in assay [2] is 41%; in assay [3] it was 4%. Further, the outcome in assay [5], in assay [6], in assay [7] and in assay [8] was inactive.

`COc1ccc2nccc([C@H](O)CN3CCC(NCc4ccc5c(c4C)OCCO5)CC3)c2n1`: the results for the growth inhibition in assay [1] and in assay [4] were 6% and 94% (active), respectively. The inhibition was 26% in assay [2] and 4% in assay [3]. For the same compound, the result in assay [5], in assay [6], in assay [7] and in assay [8] was inactive.

On to `CCCCCN1C(=O)C(c2ccccc2)(c2ccccc2)N=C1N`, for which the results for the growth inhibition in assay [1] and in assay [4] were 68% (active) and 97% (active), respectively. Also, the inhibition was 18% in assay [2] and -1% in assay [3]. Moreover, the result in assay [5], in assay [6], in assay [7] and in assay [8] was inactive.

`C=CCn1c(Sc2ccc(C#N)c([N+](=O)[O-])c2)nnc1-c1cccc(Cl)c1`: the growth inhibition is 54% (active) in assay [1] and 97% (active) in assay [4]. Moreover, the inhibition was 41% in assay [2] and -1% in assay [3]. For the same compound, the result in assay [5], in assay [6], in assay [7] and in assay [8] was inactive.

For the compound `COc1ccc2ncc(C#N)c(CCN3[C@@H]4CC[C@H]3CC(NCc3ccc5c(n3)NC(=O)CS5)C4)c2c1` (stereo not given in full), the growth inhibition in assay [1] is 27%; in assay [4], 95% (active). For the same compound, the figures for the inhibition in assay [2] and in assay [3] were 6% and -1%, respectively. Further, the outcome in assay [5], in assay [6], in assay [7] and in assay [8] was inactive.

With `CCC(C)OC(=O)C1=C(C)NC2=C(C(=O)CC(c3ccc(OC)c(OC)c3)C2)C1c1ccc(C)o1` (stereo not given), the growth inhibition in assay [1] is 82% (active); in assay [4], 93% (active). Besides, the inhibition in assay [2] was 6%; in assay [3] it was 2%. Further, the outcome in assay [5], in assay [6], in assay [7] and in assay [8] was inactive.
